SSB-PriA inh = K. pneumoniae PriA-SSBct interaction inhibition | inhibition, % at 33 µM | AlphaScreen SSBct-PriA binding, biotinylated peptide | hit rate 0.6% among 430,000; in the data active = inhibition mostly above about 37%, no sharp cut-off; inactive = mostly below about 20%;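 also: plate controls were negative control peptide for no effect and reference peptide for full effect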
VHR inh abs = DUSP3 (human) phosphatase inhibition | P51452 | recombinant VHR phosphatase, pNPP absorbance | inhibition, % at 13.3 µM | hit rate 0.52% among 290,000 | AID 1654; in the data active = inhibition above about 50%
Target sequence (P51452 whole entry, looked up): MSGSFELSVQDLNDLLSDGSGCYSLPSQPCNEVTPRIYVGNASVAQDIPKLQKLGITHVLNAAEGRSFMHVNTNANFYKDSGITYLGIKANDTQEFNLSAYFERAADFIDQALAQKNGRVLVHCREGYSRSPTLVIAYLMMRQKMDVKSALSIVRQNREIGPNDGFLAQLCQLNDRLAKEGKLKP
3CLpro inhibitor = SARS-CoV 3CLpro protease inhibition; recombinant SARS-CoV 3CLpro, quenched FRET peptide cleavage; hit rate 0.14% among 290,000; AID 1706; inhibition, % at 6 µM; P0C6X7; in the data active = inhibition above about 12%
Mtb hypoxia rep = inhibitors of hypoxia-regulated fluorescent reporter in Mycobacterium tuberculosis | M. tuberculosis hypoxia-regulated fluorescent reporter, fluorescence | fluorescence inhibition, % (test concentration not listed) | hit rate 0.1% among 300,000 | AID 1159583; in the data active = fluorescence inhibition mostly above about 23%, no sharp cut-off; inactive = mostly below about 17%
CCHF vOTU inh = blocks the CCHF virus ovarian tumor domain protease; hit rate 0.55% among 370,000; CCHFV vOTU protease, Pep-AMC fluorescence; AID 651958; inhibition, % at 11.5 µM; in the data active = inhibition above about 30%; also: 0% = vehicle wells with enzyme and 100% = no enzyme wells
An asterisk follows results filed as active; . = no result given. Rows were chosen to be rich in hits. Some 1.3% of all compounds tested hit in one or more screens of this group.

SMILES	SSB-PriA inh	VHR inh abs	3CLpro inhibitor	Mtb hypoxia rep	CCHF vOTU inh
COCCN1CCCc2ccc(NC(=O)c3ccc(Br)cc3)cc21	61.0*	.	.	.	.
CCN(CC)c1ccc(/C=C2\C(=O)NC(=S)N(c3ccc(OC)cc3OC)C2=O)o1	0.8	.	.	53.9*	.
CCOC(=O)C(C(=O)OCC)C(=O)c1cc(OC)c(OC)c(OC)c1	-1.3	51.8*	-5.5	.	6.8
CN(C)CCCNS(=O)(=O)c1ccc(NC2CCCCCC2)c([N+](=O)[O-])c1	6.0	52.0*	4.4	2.1	3.5
O=[N+]([O-])c1ccc(NNC(=S)NC2CCS(=O)(=O)C2)c([N+](=O)[O-])c1 (stereo not given)	51.0*	.	.	.	.
O=C(CSC1=NS(=O)(=O)c2cc(Cl)ccc2N1)NC[C@H]1CCCO1	-5.0	.	.	.	.
c1ccc(-c2ccc(SCc3cccnc3)nn2)nc1	76.5*	22.7	1.2	-2.0	0.3
CC1(C)CC(NS(=O)(=O)c2ccccc2F)CC(C)(C)N1	-4.0	.	.	.	.
CC(C)(C)c1ccc(OCc2cnc(Cl)s2)cc1	-57.9	6.9	1.9	39.3*	13.9
Cc1ccc(-c2csc3nc(SCC(=O)c4cc(C)n(-c5ccccc5)c4C)n(-c4ccccc4)c(=O)c23)o1	2.0	.	.	.	.
Cc1ccsc1C(=O)NCc1ccccc1Cl	-23.4	58.5*	0.3	-2.3	2.0
O=C(OCC(=O)c1ccc[nH]1)c1ccc([N+](=O)[O-])cc1	0.7	.	.	6.0	-14.4
CCC(CC)C(=O)Nc1nnc(SCc2cc(=O)c(OC(=O)c3cccc(Br)c3)co2)s1	-9.0	.	.	.	.
CCOc1ccccc1N(C)C(=O)c1cn(C)c(=O)c2ccccc12	-5.1	50.7*	3.6	9.3	12.7
C#CCSc1nnnn1-c1ccc(Br)c(C)c1	82.6*	21.0	0.6	.	-3.1
CCOC(=O)c1cc(NC(=O)C2C3CCC(O3)C2C(=O)O)cc(C(=O)OCC)c1 (stereo not given)	53.0*	24.6	3.9	-0.4	-21.7
O=C(Oc1c(CN2CCOCC2)cc(Cl)c2cccnc12)c1ccco1	101.0*	.	.	.	.
Cc1nc2ccccn2c1C(=O)N1CCC(c2nnc(C(C)C)o2)CC1	5.0	.	.	.	.
Cc1noc(C)c1S(=O)(=O)NCc1cc(C2CC2)n(C)n1	4.0	.	.	.	.
CCN1C(=O)/C(=C2\C=Cc3ccccc3N2CC)SC1=S	64.1	15.7	1.4	37.4*	4.3
CCOc1ccc(N2C(=O)NC(=O)C(=Cc3ccc(N4CCCCC4)o3)C2=O)cc1	.	.	.	40.0*	.
CCN1CCCc2cc(CCNC(=O)c3ccccc3C(F)(F)F)ccc21	59.0*	.	.	.	.
CCOC(=O)c1cnc2cc(-c3ccc(C)cc3)nn2c1-c1ccccc1	-28.5	-0.7	-0.8	5.2	-6.4
CC1CCN(C(=O)c2ccc3c(c2NCCO)C(=O)c2ccccc2C3=O)CC1	58.7	12.9	1.4	.	24.2
O=C(Cc1ccccc1Cl)NCCn1ccnc1-c1ncccn1	1.0	.	.	.	.
SMILES	SSB-PriA inh	VHR inh abs	3CLpro inhibitor	Mtb hypoxia rep	CCHF vOTU inh
O=C(NCCn1nc(C(F)(F)F)cc1C1CC1)C1COc2ccccc2O1 (stereo not given)	-6.0	.	.	.	.
Cc1ccc(S(=O)(=O)N=C2C(Br)=C(Br)C(=O)C(C)(Br)C2Br)cc1 (stereo not given)	-6.0	.	.	.	.
CNC(=O)c1cccc(-c2noc(C3CN(C(=O)C4CC=CCC4)C3)n2)c1 (stereo not given)	-11.0	.	.	.	.
Cc1nn(-c2ccc(N3CCOCC3)nn2)c(C)c1CCC(=O)N1CCN(C)CC1	-3.0	16.6	0.8	75.2*	11.3
O=[N+]([O-])c1cc(Cl)ccc1NCCc1ccccn1	54.6*	21.1	1.2	9.1	6.7
C#CCOCCOCCOCCNc1nc(N2CCOCC2)nc(N2CCN(C(=O)C(Cc3cc4ccccc4[nH]3)n3cc(C(N)C(C)CC)nn3)CC2)n1 (stereo not given)	.	.	.	3.3	.
Cc1cnc(C(=O)NC(Cc2ccccc2)c2ccccc2)cn1 (stereo not given)	-4.9	6.9	-1.5	8.5	11.7
COc1ccc(CCS(=O)(=O)Nc2ccc3c(c2)N(C(=O)c2cccs2)CC3)cc1	5.0	.	.	.	.
CNC(=O)c1csc(N)n1	11.0	.	.	.	.
CCOc1cc(C(=O)Nc2ccc(S(=O)(=O)Nc3nccs3)cc2)cc(OCC)c1OCC	-8.0	.	.	.	.
COC(=O)c1ccccc1NC(=O)c1ccc(=O)n(C)n1	-6.0	.	.	.	.
CCN(CC)c1ccc2c(-c3ccc(S(=O)(=O)O)cc3S(=O)(=O)[O-])c3ccc(=[N+](CC)CC)cc-3oc2c1	-2.8	30.7	-496.3	39.0*	.

From PubChem
